Reference: PubChem BioAssay (NCATS)
Several values for one entry are separate records, joined by “and”; a condition that tells them apart may be missing. Equal entries are not always repeated. Results filed as inconclusive are left out. Activity calls are given as the source filed them. Calls follow the shape of the dose curve; as a rule, active = well fitted curve in the direction sought with a large enough effect; inconclusive = small, poorly fitted or top-dose-only effect, or another doubt; inactive = no such curve, though single readings can be large; an effect the other way counts as inactive or inconclusive.

Key:
[1] = qHTS of pediatric cancer cell lines to identify multiple opportunities for drug repurposing: Primary screen for DAOY cells (AID 1347090); conditions: DAOY medulloblastoma viability, CellTiter-Glo luminescence, 48 h; series mostly up to 46 µM; also: nearly all actives have a fitted effect of over 55% in size
In short: (§1)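 Cell viability, CellTiter-Glo luminescence; 500-1,000 cells/well, 8- or 11-point titration, 48 h compound exposure at 37 degrees C, 5% CO2. Controls: DMSO neutral, bortezomib 2.3 µM final as positive.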

[2] = qHTS of pediatric cancer cell lines to identify multiple opportunities for drug repurposing: Primary screen for SJ-GBM2 cells (AID 1347091); conditions: SJ-GBM2 viability, CellTiter-Glo luminescence, 48 h; series mostly up to 46 µM
In short: as §1

[3] = qHTS of pediatric cancer cell lines to identify multiple opportunities for drug repurposing: Primary screen for A673 cells (AID 1347092); conditions: A673 Ewing sarcoma viability, CellTiter-Glo ATP luminescence, 48 h; series mostly up to 46 µM; also: nearly all actives have a fitted effect of over 45% in size
In short: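 Cells are plated, rested 5 h, dosed by pintool, incubated 48 h, then lysed with CellTiter-Glo and read by luminescence. DMSO is the neutral control; bortezomib at 2.3 uM final is the positive control.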

[4] = qHTS of pediatric cancer cell lines to identify multiple opportunities for drug repurposing: Primary screen for SK-N-MC cells (AID 1347093); conditions: SK-N-MC viability, CellTiter-Glo luminescence, 48 h; series mostly up to 46 µM
In short: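 Metabolically active cells were quantified by ATP-dependent luminescence (CellTiter-Glo, 15 min at room temperature) following 48 h treatment. Cells had been plated at 500-1,000 per well and settled for 5 h beforehand.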

[5] = qHTS of pediatric cancer cell lines to identify multiple opportunities for drug repurposing: Primary screen for BT-37 cells (AID 1347094); conditions: BT-37 viability, CellTiter-Glo luminescence, 48 h; series mostly up to 57.3 µM
In short: (§2)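 Luminescence from CellTiter-Glo served as readout of metabolically active cells after 48 h compound exposure. Titrations: MIPE 11-point, from 0.78 nM; NPC 8-point, from 0.59 nM (final). Concentration-response curves came straight from the primary screen.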

[6] = qHTS of pediatric cancer cell lines to identify multiple opportunities for drug repurposing: Primary screen for NB-EBc1 cells (AID 1347095); conditions: NB-EBc1 neuroblastoma viability, CellTiter-Glo luminescence, 48 h; series mostly up to 46 µM
In short: as §2

[7] = qHTS of pediatric cancer cell lines to identify multiple opportunities for drug repurposing: Primary screen for U-2 OS cells (AID 1347096); conditions: U-2 OS viability, CellTiter-Glo luminescence, 48 h; series mostly up to 46 µM; also: nearly all actives have a fitted effect of over 50% in size
In short: (§3)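 Cells (500-1,000/well) rested 5 h, then received compounds for 48 h; metabolically active cells were measured by CellTiter-Glo luminescence. Final concentrations spanned up to 46 µM (MIPE, 11-point) or 0.59 nM-46 µM (NPC, 8-point) in primary screens, 11-point in follow-ups.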

[8] = qHTS of pediatric cancer cell lines to identify multiple opportunities for drug repurposing: Primary screen for Saos-2 cells (AID 1347097); conditions: Saos-2 viability, CellTiter-Glo ATP luminescence, 48 h; series mostly up to 46 µM; also: nearly all actives have a fitted effect of over 40% in size
In short: as §2

[9] = qHTS of pediatric cancer cell lines to identify multiple opportunities for drug repurposing: Primary screen for SK-N-SH cells (AID 1347098); conditions: SK-N-SH viability, CellTiter-Glo luminescence, 48 h; series mostly up to 57 µM; also: nearly all actives have a fitted effect of over 65% in size
In short: as §3

[10] = qHTS of pediatric cancer cell lines to identify multiple opportunities for drug repurposing: Primary screen for NB1643 cells (AID 1347099); conditions: NB1643 neuroblastoma viability, CellTiter-Glo luminescence, 48 h; series mostly up to 46 µM; also: nearly all actives have a fitted effect of over 50% in size
In short: as §2

Measured: Potency
Potency is read from the fitted curve at half-maximal effect.

CC1OC(C)OC(C)O1 (stereo not given)
inactive: [1] | [2] | [3] | [4] | [5] | [6] | [7] | [8] | [9] | [10]

CC[N+]1(C)CCCC(OC(=O)C(O)(c2ccccc2)c2ccccc2)C1 (stereo not given)
inactive: [1] | [2] | [3] | [4] | [5] | [6] | [7] | [8] | [9] | [10]

C#CCN(C)[C@H](C)Cc1ccccc1
inactive: [1] | [2] | [3] | [4] | [5] | [6] | [7] | [8] | [9] | [10]

NN=C(N)N
inactive: [1] | [2] | [3] | [4] | [5] | [6] | [7] | [8] | [9] | [10]

CC[N+](CC)(CC)CC
inactive: [1] | [2] | [3] | [4] | [5] | [6] | [7] | [8] | [9] | [10]

C#CCOC(C(=O)OCCN(C)C)(c1ccccc1)c1ccccc1
inactive: [1] | [2] | [3] | [4] | [5] | [6] | [7] | [8] | [9] | [10]

CCCC(C)(COC(N)=O)COC(=O)NC(C)C (stereo not given)
inactive: [1] | [2] | [3] | [4] | [5] | [6] | [7] | [8] | [9] | [10]

Fc1ccc(C(OCCN2CCN(CCCc3ccccc3)CC2)c2ccc(F)cc2)cc1
active: [1] 23.5 µM | [2] 20.9 µM and 16.8 µM | [3] 14.8 µM | [4] 9.35 µM and 10.6 µM | [5] 21.7 µM and 24.6 µM | [6] 23.7 µM | [7] 23.5 µM | [8] 14.8 µM and 15 µM | [9] 9.7 µM | [10] 13.2 µM

Cc1cccc(C)c1NC1=NCCCS1
inactive: [1] | [2] | [3] | [4] | [5] | [6] | [7] | [8] | [9]

CNCC(O)c1ccc(O)cc1 (stereo not given)
inactive: [1] | [2] | [3] | [4] | [5] | [6] | [7] | [8] | [9] | [10]

CCN(C(C)=O)c1cccc(-c2ccnc3c(C#N)cnn23)c1
inactive: [1] | [2] | [3] | [4] | [5] | [6] | [7] | [8] | [9] | [10]

CN1CCN(C(=O)O[C@H]2c3nccnc3C(=O)N2c2ccc(Cl)cn2)CC1
inactive: [1] | [2] | [3] | [4] | [5] | [6] | [7] | [8] | [9] | [10]

CC(=O)Nc1cc([As](=O)(O)O)ccc1O
inactive: [1] | [2] | [3] | [4] | [5] | [6] | [7] | [8] | [9] | [10]

CC(C)CC(N(C)C)C1(c2ccc(Cl)cc2)CCC1 (stereo not given)
inactive: [1] | [2] | [3] | [4] | [5] | [6] | [7] | [8] | [9] | [10]

Cc1ccc(-c2nc3ccc(C)cn3c2CC(=O)N(C)C)cc1
inactive: [1] | [2] | [3] | [4] | [5] | [6] | [7] | [8] | [9] | [10]

NCC(O)c1ccc(O)cc1 (stereo not given)
inactive: [1] | [2] | [3] | [4] | [5] | [6] | [7] | [8] | [9] | [10]

Oc1cc(Cl)ccc1Oc1ccc(Cl)cc1Cl
inactive: [7]
active: [1] 49.5 µM | [2] 4.42 µM | [3] 39.4 µM | [4] 27.9 µM | [5] 40.9 µM | [6] 4.95 µM | [8] 24.8 µM and 26.6 µM | [9] 11.4 µM and 27.3 µM | [10] 35.1 µM

CNC(=O)c1ccc(N2C(=S)N(c3ccc(C#N)c(C(F)(F)F)c3)C(=O)C23CCC3)cc1F
inactive: [2] | [5] | [8]
active: [1] 3.72 µM | [3] 18.7 µM | [4] 5.9 µM | [9] 19.2 µM

c1ccc2c(c1)Nc1ccccc1S2
active: [8] 48.6 µM
inactive: [1] | [2] | [3] | [4] | [5] | [6] | [7] | [10]

NCCc1cc(O)c(O)cc1O
inactive: [1] | [2] | [3] | [4] | [5] | [6] | [7] | [8] | [9] | [10]
